Consider 40 molecules from PubChem BioAssay.

One test is described as follows: viability loss with induced miR-34 in A549 – imaging, A549 dox-inducible miR-34, nuclei and caspase counts, primary screen (AID 1347080). Further: test concentration not given here. Particulars: A549 miR-34 inducible, Hoechst nuclei count, 48 h; measured here: relative caspase fold change +Dox/-Dox.
As for `Nc1nc2[nH]c(=O)[nH]c2c(=O)[nH]1`, the fold change was determined as 0.746. Still for that read-out and setting: in the case of `CCCCC/C=C\C/C=C\C/C=C\C/C=C\CCCC(=O)OCC(O)CO` (stereo unspecified) it was 0.738; in that of `CC(C)OC(=O)CCC/C=C\C[C@@H]1[C@@H](/C=C/[C@H](O)C2Cc3ccccc3C2)[C@@H](F)C[C@@H]1O`, 2.25; in that of `CCCCC[C@H](O)/C=C/[C@H]1C=CC(=O)[C@H]1C/C=C\CCCC(=O)O`, 1.6. Still for that read-out and setting: the result for `CCCCC/C=C\C/C=C\C/C=C\C/C=C\CCCC(=O)OCc1ccsc1` reads 1.02; that for `CC(C)CCCCCCC/C=C/C(=O)O`, 0.582; that for `O=C(OC[C@@H]1O[C@H]1c1ccccc1)Oc1ccc([N+](=O)[O-])cc1`, 0.428. On the same count and under the same terms, in the case of `CC/C=C/C[C@H](O)/C=C/[C@H]1[C@H](O)CC(=O)[C@@H]1C/C=C\CCCC(=O)O` it was 1.46; in that of `C#CCCC[C@@H](O)CCCCCCCCCCC(=O)O`, 1.14. `CCCCCCCCCCCCCCCC(=O)OC[C@H](COP(=O)([O-])OCC[N+](C)(C)C)OC(=O)CCCCCCCC(=O)/C=C/C(=O)O`: the fold change came to 0.858. Turning to `CC#CCC(C)[C@@H](O)/C=C/[C@@H]1[C@H]2C/C(=C\CCCC(=O)O)C[C@H]2C[C@H]1O` (stereo partly specified), the fold change stood at 1.4. As for `CC(=O)OCC(=O)[C@@]12N=C(C)O[C@@H]1CC1C3CCC4=CC(=O)C=C[C@]4(C)C3[C@@H](O)C[C@@]12C` (stereo partly specified), the fold change is 0.993.

For the molecule `CCCCC[C@H](O)/C=C/[C@H]1[C@H](O)CC(=O)[C@@H]1C/C=C\CCCC(=O)NC(CO)CO`, the fold change was 1.67. `O=C(O)CCC/C=C\C[C@@H]1[C@@H](CCC(=O)CCc2ccccc2)[C@H](O)C[C@@H]1O`: the fold change was 1.4. Regarding `c1ccc2c(NCCCCCCCNc3c4c(nc5ccccc35)CCCC4)c3c(nc2c1)CCCC3`, the fold change was 0.663. Consider `C=CCN(C)CCCCCCOc1ccc(C(=O)c2ccc(Br)cc2)c(F)c1`, for which the fold change was 0.704. Take `CCCC[C@H](C)C[C@H](O)/C=C/[C@H]1[C@H](O)CC(=O)[C@@H]1CCCC/C=C/C(=O)O`: the fold change is 1.29. For `CCCCC[C@H](O)/C=C/[C@H]1C=CC(=O)[C@@H]1CCCCCCC(=O)OCC`, the fold change was 1.83. Still for that read-out and setting: in the case of `CCCCCCCC/C=C\CCCCCCCC(=O)C(F)(F)F` it was 0.952. `CCCCC/C=C/C=C1/C=CC(=O)[C@@H]1CCCCCCC(=O)O`: the fold change is 0.938. With `CCCCC(C)(C)[C@H](O)/C=C/[C@H]1[C@H](O)CC(=O)[C@@H]1CCCCCCC(=O)O`, the fold change was 1.17. As for `CC(C)ON(CC(=O)NO)S(=O)(=O)c1ccc(-c2ccccc2)cc1`, the fold change was 1.73. On the same count and under the same terms, in the case of `[O-]/[N+](=N/O[C@@H]1O[C@H](CO)[C@H](O)[C@H](O)[C@H]1O)N1CCCC1` it was 0.427; in that of `O=P(O)(O)OC1[C@@H](O)[C@H](O)C(O)[C@H](O)[C@@H]1O` (stereo partly specified), 0.602. Consider `COc1ccc2c(c1)c(CC(=O)Oc1ccc(-c3cc(=S)ss3)cc1)c(C)n2C(=O)c1ccc(Cl)cc1`, for which the fold change came to 2.02.

Regarding `COc1ccc(-c2nc3cc(F)ccc3s2)cc1OC`, the fold change stood at 0.244.

Staying with this test, now noted: A549 miR-34 inducible, Hoechst nuclei count, 48 h; measured here: total cells with miR-34 induction; stronger effect = lower value.
`O=C(CN=C(c1ccccc1)c1ccccc1)OCc1ccccc1` returned a cell count of 5290.

Take `CCCCC[C@@H](O)/C=C/[C@@H]1[C@H](C/C=C\CCCC(=O)O)[C@@H](O)C[C@H]1O`: the cell count is 5000. In the case of `CCCCCCCCCCCCCCCC(=O)OC[C@H](COP(=O)([O-])OCC[N+](C)(C)C)OC(=O)CCCCCCCCCCCCCCC`, the cell count stood at 5330. Still for that read-out and setting: in the case of `CCCCC(C)(O)C/C=C/[C@H]1[C@H](O)CC(=O)[C@H]1CCCCCCC(=O)OC` (stereo partly specified) it was 5420. Molecule `CCCCCC/C=C\CCCCCCCCCCOC(C)=O` yielded a cell count of 5570. `O=C(O)CCC/C=C\C[C@H]1[C@@H](O)CC(=O)[C@@H]1/C=C/[C@@H](O)COc1cccc(C(F)(F)F)c1`: the cell count is 6530.

In turn, `CCCCC/C=C\C=C\C(O)CCCCCCCC(=O)OC[C@@H](COC(=O)CCCCCCC/C=C\C=C\C(O)CCCCC)OC(=O)CCCCCCC/C=C\C=C\C(O)CCCCC` (stereo partly specified) yielded a cell count of 5890. As to `CCCCCCCC/C=C\CCCCCC(=O)O`, the cell count came to 5490. Consider `CCCCC[C@H](O)CC[C@@H]1[C@@H](C/C=C\CCCC(=O)O)[C@@H](O)C[C@H]1O`, for which the cell count amounted to 6190. Regarding `CCCCCCCCCCCCCCCCCC(=O)NCCS(=O)(=O)O`, the cell count came to 6120.

Regarding `COc1cc(/C=C/c2ccc(Cl)cc2)cc(OC)c1`, the cell count is 6120. With `C/C(O)=C1\C(=O)[C@@H]2[C@H]3c4c[nH]c5cccc(c45)C[C@H]3C(C)(C)N2C1=O`, the cell count worked out at 2150. As for `CCCCC[C@H](O)/C=C/[C@@H]1[C@H]2CC(CCCCC(=O)O)O[C@H]2C[C@H]1O` (stereo partly specified), the cell count was determined as 6700. Still for that read-out and setting: in the case of `CCCCC/C=C\C/C=C\C/C=C\C/C=C\CCCC(=O)NC[C@]1(C)CCC[C@]2(C)c3ccc(C(C)C)cc3CC[C@@H]12` it was 5530; in that of `Nc1nc2[nH]c(=O)[nH]c2c(=O)[nH]1`, 6070; in that of `CCCCC/C=C\C/C=C\C/C=C\C/C=C\CCCC(=O)OCC(O)CO` (stereo unspecified), 4970. Regarding `CC(C)OC(=O)CCC/C=C\C[C@@H]1[C@@H](/C=C/[C@H](O)C2Cc3ccccc3C2)[C@@H](F)C[C@@H]1O`, the cell count is 5350. As for `CCCCC[C@H](O)/C=C/[C@H]1C=CC(=O)[C@H]1C/C=C\CCCC(=O)O`, the cell count was 6170. Molecule `CCCCC/C=C\C/C=C\C/C=C\C/C=C\CCCC(=O)OCc1ccsc1` yielded a cell count of 6270. In turn, `CC(C)CCCCCCC/C=C/C(=O)O` had a cell count of 5080. Molecule `O=C(OC[C@@H]1O[C@H]1c1ccccc1)Oc1ccc([N+](=O)[O-])cc1` registered a cell count of 5550. For the molecule `CC/C=C/C[C@H](O)/C=C/[C@H]1[C@H](O)CC(=O)[C@@H]1C/C=C\CCCC(=O)O`, the cell count was 5700.

`C#CCCC[C@@H](O)CCCCCCCCCCC(=O)O` had a cell count of 5310. The molecule `CCCCCCCCCCCCCCCC(=O)OC[C@H](COP(=O)([O-])OCC[N+](C)(C)C)OC(=O)CCCCCCCC(=O)/C=C/C(=O)O` yielded a cell count of 5750. As to `CC#CCC(C)[C@@H](O)/C=C/[C@@H]1[C@H]2C/C(=C\CCCC(=O)O)C[C@H]2C[C@H]1O` (stereo partly specified), the cell count was found to be 4970. In turn, `CC(=O)OCC(=O)[C@@]12N=C(C)O[C@@H]1CC1C3CCC4=CC(=O)C=C[C@]4(C)C3[C@@H](O)C[C@@]12C` (stereo partly specified) showed a cell count of 6330.

In the case of `CCCCC[C@H](O)/C=C/[C@H]1[C@H](O)CC(=O)[C@@H]1C/C=C\CCCC(=O)NC(CO)CO`, the cell count was 6080. On the same count and under the same terms, the result for `O=C(O)CCC/C=C\C[C@@H]1[C@@H](CCC(=O)CCc2ccccc2)[C@H](O)C[C@@H]1O` reads 5970. Consider `c1ccc2c(NCCCCCCCNc3c4c(nc5ccccc35)CCCC4)c3c(nc2c1)CCCC3`, for which the cell count came to 4480. Molecule `C=CCN(C)CCCCCCOc1ccc(C(=O)c2ccc(Br)cc2)c(F)c1` gave a cell count of 5700.

Molecule `CCCC[C@H](C)C[C@H](O)/C=C/[C@H]1[C@H](O)CC(=O)[C@@H]1CCCC/C=C/C(=O)O` showed a cell count of 5710. `CCCCC[C@H](O)/C=C/[C@H]1C=CC(=O)[C@@H]1CCCCCCC(=O)OCC` registered a cell count of 5280. Consider `CCCCCCCC/C=C\CCCCCCCC(=O)C(F)(F)F`, for which the cell count came to 6200. Molecule `CCCCC/C=C/C=C1/C=CC(=O)[C@@H]1CCCCCCC(=O)O` gave a cell count of 5570. Molecule `CCCCC(C)(C)[C@H](O)/C=C/[C@H]1[C@H](O)CC(=O)[C@@H]1CCCCCCC(=O)O` had a cell count of 5660. As for `CC(C)ON(CC(=O)NO)S(=O)(=O)c1ccc(-c2ccccc2)cc1`, the cell count stood at 6160. In turn, `[O-]/[N+](=N/O[C@@H]1O[C@H](CO)[C@H](O)[C@H](O)[C@H]1O)N1CCCC1` displayed a cell count of 6560. As to `O=P(O)(O)OC1[C@@H](O)[C@H](O)C(O)[C@H](O)[C@@H]1O` (stereo partly specified), the cell count came to 5550. Regarding `COc1ccc2c(c1)c(CC(=O)Oc1ccc(-c3cc(=S)ss3)cc1)c(C)n2C(=O)c1ccc(Cl)cc1`, the cell count came to 5100. With `COc1ccc(-c2nc3cc(F)ccc3s2)cc1OC`, the cell count was 4920.
